Results published in PubChem BioAssay AID1345085 (National Center for Advancing Translational Sciences (NCATS), 2018).
Records with an inconclusive call do not appear. A number with no mark means an inactive call. Active and inactive are the calls of the source. Calls follow the shape of the dose curve; as a rule, active = well fitted cell-killing curve with a large enough effect; inconclusive = small, poorly fitted or top-dose-only effect, or effect the other way; inactive = no such curve, though single readings can be large or run the other way.
% is scaled to controls: 0 for no effect and ±100 for the full control effect; potency is read from the fitted curve at half-maximal effect.
Also: nearly all actives have a fitted effect of over 55% in size.

Each compound was assayed on HeLa (assay: Confirmatory qHTS for gynecologic anti-cancer compounds from libraries of approved drugs and bioactive compounds). Conditions: gynecologic cancer cell panel viability, ATPlite luminescence, 48 h; series mostly up to 57.6 µM; activity change, negative = viability loss: at the top concentration.
In short: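 Cells (1,000/well) plated 16 h, then exposed 48 h at 37 °C to 11 concentrations (1:3) from 57.5 uM to 0.977 nM. Viability by ATPlite luminescence after 15 min; IC50 derived, with HEK 293T used for selectivity index.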
With `Cc1sc2c(c1C)C(c1ccc(Cl)cc1)=NC(CC(=O)OC(C)(C)C)c1nnc(C)n1-2` (stereo not drawn) the Potency was 769 nM (active). In the case of `CCNC(=O)C[C@@H]1N=C(c2ccc(Cl)cc2)c2cc(OC)ccc2-n2c(C)nnc21`, the Potency was 1530 nM (active). `C/C=C(/C)C(=O)O[C@H]1C(C)=C2[C@H]([C@@H]1OC(=O)CCCCCCC)[C@@](C)(OC(C)=O)C[C@H](OC(=O)CCC)[C@@]1(O)[C@H]2OC(=O)[C@@]1(C)O` was tested, and the Potency was 61.1 nM (active). In the case of `C[C@H]1CCC/C=C/C2C[C@H](O)C[C@H]2[C@H](O)/C=C/C(=O)O1` (stereo partly drawn), the Potency was 172 nM (active). For `O=C(O)Cc1ccccc1`, the “activity change, negative = viability loss” value was 19.4%. `CCC(=O)O[C@H]1CC[C@H]2[C@@H]3CCC4=CC(=O)CC[C@]4(C)[C@H]3CC[C@]12C` was tested, and the Potency was 4320 nM (active). In the case of `C=C(C)[C@H]1Cc2c(ccc3c2O[C@@H]2COc4cc(OC)c(OC)cc4[C@@H]2C3=O)O1`, the Potency was 243 nM (active). `C[C@]12CC[C@H]3[C@@H](CCC4=CC(=O)CC[C@@H]43)[C@@H]1CC[C@@H]2OC(=O)CCc1ccccc1` was tested, and the Potency was 2730 nM (active).
